Some test systems named below: HCT-15 colon; HT29 colon; SNB-75 CNS; SNB-19 CNS; U251 CNS; PC-3 prostate; SK-MEL-5 melanoma; UACC-62 melanoma; LOX IMVI melanoma; SK-MEL-28 melanoma.
Assay in all cases: NCI-60 one-dose screen, 48 h (100 = growth as untreated, 0 = no growth, -100 = all killed)
Holding throughout (conditions): 10 µM unless noted

Among the data in PubChem BioAssay (NCI) are growth values, retold here.

The panel holds about 83,000 compounds, 20% with a hit somewhere; the sample as a whole holds those more often.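 Testing used 96-well plates and a 48-hour single-concentration exposure. Example: -40 means 40% of the starting cells died.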 Unmarked numbers belong to inactive results. Calls of active or inactive are those of the source. How the source made its calls: active means growth percent below 10; inactive means the rest.

Regarding `COC(=O)c1ccc(-n2cc(CCCOS(=O)(=O)c3ccc(F)cc3)nn2)cc1`, the growth in the experiment with HCT-15 colon is 98.1%; with HT29 colon, 101%; in the experiment on SNB-75 CNS it was 94.5%; with SNB-19 CNS, 93.9%; in the experiment on U251 CNS it was 96.7%; in the experiment with PC-3 prostate it was 93.4%. The growth in the experiment on SK-MEL-5 melanoma was 103%; in the experiment with UACC-62 melanoma, 92.5%; with LOX IMVI melanoma, 98.4%; with SK-MEL-28 melanoma, 101%.
As to `COc1cc(C)cc(-c2c(-c3cc(N4CC(O)C4)nc(-c4cccnc4)n3)cnn2C)c1`, the growth in the experiment on HCT-15 colon was 77.4%; with HT29 colon it was 88.3%; in the experiment on SNB-75 CNS, 82.5%; in the experiment on SNB-19 CNS, 91.4%; in the experiment on U251 CNS, 91.3%; in the experiment on PC-3 prostate it was 82.5%. For the same compound, the growth was 69.8% in the experiment on SK-MEL-5 melanoma, 73.1% in the experiment on UACC-62 melanoma, 52.9% in the experiment on LOX IMVI melanoma and 92.5% with SK-MEL-28 melanoma.
Turning to `COc1ccc(S(=O)(=O)Oc2ccc(-c3sc4cc(OS(=O)(=O)c5ccc(OC)cc5)ccc4c3C(=O)c3ccc(OCCN4CCCCC4)cc3)cc2)cc1`, the growth in the experiment on HCT-15 colon was 101%; in the experiment on HT29 colon, 92%; with SNB-75 CNS, 70.9%; in the experiment with SNB-19 CNS it was 103%; with U251 CNS, 99.7%; with PC-3 prostate it was 106%. For the same compound, the growth was 101% in the experiment on SK-MEL-5 melanoma, 101% in the experiment on UACC-62 melanoma, 101% with LOX IMVI melanoma and 103% in the experiment with SK-MEL-28 melanoma.
As for `COc1ccc(-c2csc(NC(=O)CSc3nc(C)cc(=O)[nH]3)n2)cc1`, the growth was 102% with HCT-15 colon; 107% in the experiment with HT29 colon; 95.9% with SNB-75 CNS; 89.3% in the experiment on SNB-19 CNS; 102% in the experiment on U251 CNS; 94.9% in the experiment with PC-3 prostate. The growth in the experiment on SK-MEL-5 melanoma is 96.7%; with UACC-62 melanoma, 87.7%; with LOX IMVI melanoma, 96.3%; in the experiment with SK-MEL-28 melanoma it was 106%.
As to `O=C(c1ccccc1)[C@@H](c1ccccc1)[C@]1(O)C(=O)Nc2ccccc21`, the growth was 100% in the experiment with HCT-15 colon; 101% with HT29 colon; 83.7% in the experiment on SNB-75 CNS; 94.1% in the experiment with SNB-19 CNS; 101% with U251 CNS; 90.7% in the experiment on PC-3 prostate. The growth was 92.1% in the experiment on SK-MEL-5 melanoma, 85.9% with UACC-62 melanoma, 91.1% in the experiment on LOX IMVI melanoma and 96.2% in the experiment on SK-MEL-28 melanoma.
Regarding `Cc1ccc(OCCOCCOCCOCCOc2ccc(C)n(O)c2=S)c(=S)n1O`, the growth is 28.5% with HCT-15 colon; 23.9% in the experiment with HT29 colon; 33.1% in the experiment on SNB-75 CNS; 15.3% in the experiment on SNB-19 CNS; 9.43% (active) with U251 CNS; 32.7% in the experiment with PC-3 prostate. Also, the growth in the experiment on SK-MEL-5 melanoma is -15.8% (active); in the experiment on UACC-62 melanoma, -0.19% (active); in the experiment on LOX IMVI melanoma it was 4.26% (active); in the experiment on SK-MEL-28 melanoma, 31%.
For the compound `COc1ccc(NC(=O)CSc2oc(-c3ccccc3)nc2S(=O)(=O)c2ccc(Cl)cc2)c(OC)c1`, the growth is 73.7% in the experiment with HCT-15 colon; 70.3% in the experiment with HT29 colon; -1.47% (active) in the experiment with SNB-75 CNS; 55.4% with SNB-19 CNS; 50.6% with U251 CNS; 61% in the experiment with PC-3 prostate. Moreover, the growth in the experiment with SK-MEL-5 melanoma is 66.3%; in the experiment with UACC-62 melanoma it was 41.4%; with LOX IMVI melanoma, 76.1%; in the experiment with SK-MEL-28 melanoma, 67.1%.
Take `CC(=O)O[C@H]1CC[C@@]2(C)C(=CC[C@@H]3[C@@H]2CC[C@]2(C)C(Cl)=C(c4nc5ccc(Cl)cn5c4NC(C)(C)C)C[C@@H]32)C1`: the growth with HCT-15 colon is 100%; in the experiment with HT29 colon, 102%; in the experiment with SNB-75 CNS it was 76.4%; in the experiment on SNB-19 CNS, 85.1%; in the experiment on U251 CNS, 88.5%; in the experiment with PC-3 prostate it was 82.9%. The growth was 95.2% in the experiment with SK-MEL-5 melanoma, 73.6% with UACC-62 melanoma, 89.8% in the experiment with LOX IMVI melanoma and 94.4% in the experiment with SK-MEL-28 melanoma.
As to `COc1ccc(Nc2nc(Nc3cc(C)[nH]n3)c3cc(OC)c(OC)cc3n2)cc1`, the growth in the experiment with HCT-15 colon is -83.1% [20 µM] (active); in the experiment with HT29 colon, -61.2% [20 µM] (active); in the experiment on SNB-75 CNS, -94.5% [20 µM] (active); in the experiment with SNB-19 CNS it was -99.2% [20 µM] (active); in the experiment on U251 CNS, -69.8% [20 µM] (active); in the experiment with PC-3 prostate, -80.7% [20 µM] (active). Besides, the growth was -84.7% [20 µM] (active) in the experiment with SK-MEL-5 melanoma, -98.9% [20 µM] (active) in the experiment on UACC-62 melanoma, -92.6% [20 µM] (active) in the experiment on LOX IMVI melanoma and -95.9% [20 µM] (active) in the experiment with SK-MEL-28 melanoma.
Turning to `COc1ccc(N2C(=O)/C(=C/C(Cl)=C/c3ccc([N+](=O)[O-])cc3)SC2=S)cc1`, the growth in the experiment on HCT-15 colon is -24.1% (active); in the experiment on HT29 colon, -20.9% (active); with SNB-75 CNS, -33.8% (active); with SNB-19 CNS it was 2.68% (active); in the experiment with U251 CNS, -83.1% (active); in the experiment with PC-3 prostate, 2.17% (active). Besides, the growth in the experiment on SK-MEL-5 melanoma was 29.3%; with UACC-62 melanoma, -25.2% (active); in the experiment on LOX IMVI melanoma it was -86.2% (active); in the experiment with SK-MEL-28 melanoma, 13.7%.
For the compound `CS(=O)(=O)c1ccc(/C(=N/NC(N)=S)c2ccc(F)cc2)cc1`, the growth with HCT-15 colon was 98.4%; with HT29 colon it was 107%; in the experiment on SNB-75 CNS it was 93.1%; in the experiment with SNB-19 CNS, 99.9%; with U251 CNS, 107%; in the experiment with PC-3 prostate, 103%. Besides, the growth with SK-MEL-5 melanoma is 102%; in the experiment on UACC-62 melanoma it was 101%; in the experiment on LOX IMVI melanoma, 101%; in the experiment on SK-MEL-28 melanoma it was 114%.
With `Oc1ccc(C2OCCO2)c2cccnc12`, the growth in the experiment on HCT-15 colon is 32%; in the experiment with HT29 colon it was 78.3%; in the experiment on SNB-75 CNS it was 80.6%; in the experiment on SNB-19 CNS it was 64.4%; in the experiment with U251 CNS it was 27.4%; with PC-3 prostate, 32%. Besides, the growth in the experiment with SK-MEL-5 melanoma is 48.4%; in the experiment on UACC-62 melanoma it was 51.4%; with LOX IMVI melanoma it was 38.4%; in the experiment with SK-MEL-28 melanoma, 63.4%.
As to `CC(C)n1cc(C2=C(c3cccc4ccccc34)C(=O)NC2=O)c2cc(Br)ccc21`, the growth in the experiment on HCT-15 colon is 43.1%; with HT29 colon, 43.1%; in the experiment on SNB-75 CNS, 38.6%; in the experiment on SNB-19 CNS, 82.6%; in the experiment with U251 CNS it was 60.4%; with PC-3 prostate, 57.8%. Moreover, the growth is -0.736% (active) in the experiment with SK-MEL-5 melanoma, 60% with UACC-62 melanoma, 1.07% (active) with LOX IMVI melanoma and 90.7% in the experiment on SK-MEL-28 melanoma.
Regarding `CCOC(=O)CC1C(CNC(=O)NC)OC(n2cnc3c(NC(=O)Nc4ccccc4)ncnc32)C1O[Si](C)(C)C(C)(C)C` (stereo not given), the growth in the experiment on HCT-15 colon is 55.7%; in the experiment on HT29 colon, 27%; in the experiment on SNB-75 CNS it was 63.4%; with SNB-19 CNS, 93.9%; with U251 CNS it was 34%; in the experiment on PC-3 prostate, 47%. In addition, the growth was 58.3% with SK-MEL-5 melanoma, 80.4% with UACC-62 melanoma, 50.5% in the experiment on LOX IMVI melanoma and 83.9% in the experiment on SK-MEL-28 melanoma.
